Measured values as given in ChEMBL document CHEMBL3433997, “St. Jude Leishmania screening dataset” (2016).

target: Hexose transporter 1 (Plasmodium falciparum) (UniProt O97467); test: ST_JUDE_LEISH: Cytotoxicity at 2uM final concentration against transgenic Leishmania Mexicana promastigotes LmPfHT that are glucose transport deficient and complemented with the Plasmodium falciparum hexose transporter. Activity is measured by DNA content using SYBR green in vitro; format: functional

Row | Compound | inhibition
1 | O=C1C(=Cc2c(O)ccc3ccccc23)SC(=NCc2ccccc2)N1Cc1ccccc1 | 2.01%
2 | CCCCCCCN(CCCCCCC)CCCC(=O)Nc1ccnc2ccc(OC)cc12 | 1.31%
3 | Cc1c(C)c2c(c(C)c1O)CCC(C)(CCC(=O)O)O2 (stereo not drawn) | 2.15%
4 | Cc1[nH]c(C)c([N+](=O)[O-])c(=O)c1-c1ccc(Oc2ccc(OC(F)(F)F)cc2)cc1 | 1.27%
5 | COc1ccc(C(=O)CCc2ccc(O)cc2)cc1 | 1.48%
6 | COc1cc(-n2c(CN3CCCC3)nc3cc(-c4ccc(Cl)cc4)sc3c2=O)ccc1OCCN1CCCC1 | 2.69%
7 | Cc1cc(NC2CCCC2)nc(Nc2ccccc2F)n1 | 4.74%
8 | CC1(C)CN2CCCC2c2cc(NC(=O)/C=C/c3ccccc3Cl)ccc21 (stereo not drawn) | 2.04%
9 | O=C(Nc1cccc(CN2CCCN(Cc3ccsc3)CC2)c1)c1cc2ccccc2s1 | 0.58%
10 | CCCN1CCN(CCCCNc2c3ccccc3nc3ccccc23)CC1 | 73.8%
11 | CC1(C)NC(N)=NC(=N)N1OCCCO | -0.74%
12 | Cc1c(F)cc(C(=O)NC2CC2)cc1-c1ccc2c(cnn2S(=O)(=O)c2cccs2)c1 | 5.11%
13 | COc1ccc(C(=O)O)cc1OCc1ccccc1 | -0.29%
14 | COc1cc2c(cc1OC)C(C(=O)Nc1cc(OC)c(OC)c(OC)c1)C(c1ccc(SC)cc1)N(C)C2=O (stereo not drawn) | 0.98%
15 | Cc1ccc(F)cc1S(=O)(=O)Nc1ccc(CCN2CCC(N3CCCCC3)CC2)cc1 | -0.31%
16 | Nc1nc(N)c2c(ccc3c2ccn3Cc2ccc3c(c2)OCO3)n1 | 97.5%
17 | COc1ccc2nccc([C@@H](O)CN3CCC(NC(=O)CCC(=O)c4cc(C(C)(C)C)ccc4OC)CC3)c2c1 | 4.7%
18 | CCCCCCCN1CCC(CCNc2ccnc3ccc(OC)cc23)CC1 | 2.47%
19 | COc1ccc2nccc([C@@H](O)CN3CCC(NC(=O)c4ccc(Cl)c(OC)c4)CC3)c2c1 | 7.71%
20 | O=C(/C=C/c1ccc(Cl)c(Cl)c1)NCCCCCN1CCCN(C(=O)Nc2cccc(Cl)c2)CC1 | 0.75%
21 | O=C(Cc1n[nH]c(=O)c2ccccc12)Nc1cccc(C(=O)Nc2cccc(C(F)(F)F)c2)c1 | 4.12%
22 | Cc1ccc(CN2CCCN(Cc3cccc(NC(=O)c4ccc(-c5ccccc5)cc4)c3)CC2)cc1C | 2.98%
23 | COc1ccc2nc(C)cc(N/N=C/c3ccc([N+](=O)[O-])o3)c2c1 | 6.04%
